# Inconclusive results are not listed. A call without a number means that no potency is given here. The source made the active and inactive calls. Calls come from the whole dose curve.
# Assay: Cytotoxicity counterscreen for inhibitors of SARS-CoV-2 cell entry (AID 1645845); note: nearly all actives have a fitted effect of over 50% in size
# Conditions: cell viability (SARS-CoV-2 entry assay cells); series mostly up to 57.1 µM
# Method in brief: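 Expi293F/hACE2 cells seeded overnight; cpd pin-transferred in DMSO, 1 h preincubation, + media, 48 h 37 C 5% CO2; ATPLite 1step luminescence; normalized to cells and no cells.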
# Potency is the fitted concentration of half-maximal effect.
row,Compound,Potency
1,CCN(CC)CCCCNc1nc2cc(Cl)c(Cl)cc2nc1-c1ccc(-c2cccs2)s1,inactive
2,NC(=O)c1ccc(-c2nc(-c3ccc4c(c3)OCO4)c(-c3ccccn3)[nH]2)cc1,inactive
3,Cc1cccc(-c2[nH]c(C(C)(C)C)nc2-c2ccc3nccnc3c2)n1,inactive
4,CCN(CC)CCn1c(=O)c(Cc2ccc(OC)cc2)nc2ccccc21,inactive
5,S=c1[nH]c2ccccc2s1,inactive
6,COc1cc(Oc2ccnc3cc(OC)c(OC)cc23)ccc1NC(=O)NC(C)c1nccs1 (configuration not stated),inactive
7,NC(=O)c1c(OCc2c(F)cc(Br)cc2F)nsc1NC(=O)NCCCCN1CCCC1,inactive
8,CCCCCCCCCCC(CO)CCCCCCCC (configuration not stated),inactive
9,N#CC[C@H](C1CCCC1)n1cc(-c2ncnc3[nH]ccc23)cn1,inactive
10,COc1nc(-c2ccc3c(c2)OCO3)n(-c2ccc(NC(=O)CSc3ccccc3)cc2)n1,inactive
11,COc1cccc2cc(-c3nc(C4CCC(C(=O)O)CC4)n4ncnc(N)c34)[nH]c12 (configuration not stated),inactive
12,COc1ccc(CCN2CCN(CCCc3ccccc3)CC2)cc1OC,inactive
13,CCOC(=O)[C@@H](N)CCC(=O)N[C@@H](CSCc1ccccc1)C(=O)N[C@@H](C(=O)OCC)c1ccccc1,inactive
14,Cc1cc(C(=O)NNCc2ccccc2)no1,inactive
15,O=C1C(Cl)=C(NCCN2CCOCC2)C(=O)c2ncccc21,28.2 µM (active)
16,CNC(=O)c1cc(Oc2ccc(NC(=O)Nc3cc(C(C)(C)C)nn3-c3ccc4ncccc4c3)c(F)c2)ccn1,inactive
17,COc1ccccc1[C@H](c1cccc2ccccc12)[C@@](C)(C#N)C(=O)N1CCC(c2cccc(C(F)(F)F)c2)CC1,inactive
18,C[C@@H](N)C1CCC(C(=O)Nc2ccncc2)CC1 (some centres not stated),inactive
19,CS(=O)(=O)Oc1ccc2c(NC(N)=O)c(C(=O)c3ccc(Cl)cc3Cl)oc2c1,inactive

row,Compound,Potency
1,O=C(O)CCc1ccc(NCc2cccc(Oc3ccccc3)c2)cc1,inactive
2,Cc1cc([C@@H](C)Nc2ccccc2C(=O)O)c2nc(N3CCOCC3)cc(=O)n2c1,inactive
3,O=C(Nc1cc(Cl)cc2c1[nH]c1cnccc12)c1cccnc1,inactive
4,Cc1cc(SCc2sc(-c3ccc(C(F)(F)F)cc3)nc2C)ccc1OCC(=O)O,inactive
5,CCCS(=O)(=O)Nc1ccc(F)c(C(=O)c2c[nH]c3ncc(Cl)cc23)c1F,inactive
6,CC[N+](C)(CC)CCOC(=O)C(O)(c1ccccc1)C1CCCCC1 (configuration not stated),inactive
7,O=C(Nc1cc(C(F)(F)F)cc(C(F)(F)F)c1)c1cc(Cl)ccc1O,1.58 µM (active)
8,COc1cc2ncn(-c3cc(OCc4ccccc4C(F)(F)F)c(C(N)=O)s3)c2cc1OC,2.51 µM (active)
9,C=CC(=O)Nc1cc2c(Nc3ccc(F)c(Cl)c3)ncnc2cc1C#CC(C)(C)N1CCN(C)CC1,25.1 µM (active)
10,Oc1cccc(-c2nc(N3CCOCC3)c3oc4ncccc4c3n2)c1,inactive
11,CC1=C(/C=C/C(C)=C/C=C/C(C)=C/C(=O)O)C(C)(C)CCC1,inactive
12,CCOc1cc2ncc(C#N)c(Nc3ccc(OCc4ccccn4)c(Cl)c3)c2cc1NC(=O)/C=C/CN(C)C,inactive
13,CC(=O)NCCC(=O)N[C@@H](CCC(N)=O)C(=O)N[C@@H](CO)C(=O)N[C@@H](CCC(N)=O)C(=O)N[C@@H](CCC(N)=O)C(=O)N[C@H](C(=O)N[C@@H](Cc1ccccc1)C(=O)N[C@]1(C)CCCCCCC=CCCC[C@@](C)(C(=O)N[C@@H](CCC(N)=O)C(=O)N[C@@H](CC(N)=O)C(N)=O)NC(=O)[C@H](CC(C)C)NC(=O)[C@H](CC(C)C)NC(=O)[C@@H](CCCNC(=N)N)NC(=O)[C@H](Cc2c[nH]c3ccccc23)NC(=O)[C@H](CC(C)C)NC(=O)[C@H](CC(N)=O)NC1=O)[C@H](C)O,inactive
14,NC(CO)C(=O)NNCc1ccc(O)c(O)c1O (configuration not stated),inactive
15,CCOC(=O)C(C)Oc1cccc2c(=O)n(CC(=O)Nc3ccc4c(c3)OCCO4)ccc12 (configuration not stated),inactive
16,COc1cccc2c1CCCC2CCCN1CCN(C2CCCCC2)CC1 (configuration not stated),inactive
17,CC(C)c1ccc(Cn2ccc3c4c(N)nc(NC5CC5)nc4ccc32)cc1,2.51 µM (active)
18,CCCCc1ccc(NS(=O)(=O)c2ccc(C)c(C(=O)N3CCN(c4cccc(C)c4C)CC3)c2)cc1,inactive
